Measurements taken from the supplement of paper PMC6089552.
About 300 (9.4%) of roughly 3,200 compounds showed activity. The sample holds actives, similar compounds and a random draw of the others, so the mix is not that of the screen.

Tested on: A673/TR/shEF
Assay: cell viability (LOESS-normalised, relative to median of negative controls) (log2 ratio); higher = more viable cells (less compound effect), active = hit call of the paper (over 3 MAD below the median)
Conditions: treatment time: 72 h
Summary of the method: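 For three days, A673/TR/shEF Ewing sarcoma cells in 384-well plates (1,500 per well) were treated with library compounds at two or more concentrations or with DMSO controls, after doxycycline had been added or withheld 24 h beforehand to induce EWS-FLI1 shRNA knockdown. Viability was read by CellTiter-Glo luminescence on an Envision reader. The data were LOESS-corrected per plate, divided by the median of negative controls and log2-transformed.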

[1] = 0.25 µM, library screen: screen1, EWS-FLI1 expression: high (no doxycycline)
[2] = 0.25 µM, library screen: screen1, EWS-FLI1 expression: low (doxycycline-induced shRNA knockdown)
[3] = 2.5 µM, library screen: screen1, EWS-FLI1 expression: high (no doxycycline)
[4] = 2.5 µM, library screen: screen1, EWS-FLI1 expression: low (doxycycline-induced shRNA knockdown)
[5] = 0.025 µM, library screen: screen1, EWS-FLI1 expression: high (no doxycycline)
[6] = 0.025 µM, library screen: screen1, EWS-FLI1 expression: low (doxycycline-induced shRNA knockdown)
[7] = 0.25 µM, library screen: screen2, EWS-FLI1 expression: high (no doxycycline)
[8] = 0.25 µM, library screen: screen2, EWS-FLI1 expression: low (doxycycline-induced shRNA knockdown)
[9] = 2.5 µM, library screen: screen2, EWS-FLI1 expression: high (no doxycycline)
[10] = 2.5 µM, library screen: screen2, EWS-FLI1 expression: low (doxycycline-induced shRNA knockdown)
[11] = 25 µM, library screen: screen1, EWS-FLI1 expression: high (no doxycycline)
[12] = 25 µM, library screen: screen1, EWS-FLI1 expression: low (doxycycline-induced shRNA knockdown)

Measured: cell viability (log2)

CC1(C)C(=O)C=C[C@]2(C)[C@H]3CC[C@@]4(C)[C@H](c5ccoc5)OC(=O)[C@H]5O[C@]54[C@]3(C)C=C[C@@H]12
inactive: [1] 0.0993 | [2] 0.0207 | [3] 0.1 | [4] 0.161

CC(=O)O[C@H]1C[C@@H](OC(C)=O)C(C)(C)C2C[C@@H](OC(C)=O)[C@@]3(C)C4=CC(=O)OC(=O)[C@]4(C)CCC3[C@]21C (stereo not given in full)
inactive: [1] 0.0349 | [2] 0.118 | [3] 0.174 | [4] 0.189

CC1(C)C(=O)[C@@H]2C[C@@]3(O)C4=CC(=O)O[C@@H](c5ccoc5)[C@]4(C)CCC3C(C)(C2=O)[C@H]1CC(=O)O (stereo not given in full)
inactive: [1] 0.0688 | [2] 0.13 | [3] 0.086 | [4] 0.0264

O=C(O)c1ccc(OC2CSC2)cc1
inactive: [1] -0.0489 | [2] 0.0317 | [3] 0.0805 | [4] 0.0727

O=C1Nc2ccc(I)cc2/C1=C/c1cc(Br)c(O)c(Br)c1
inactive: [5] 0.115 | [6] -0.011 | [1] 0.134 | [2] -0.0458 | [7] 0.275 | [8] 0.0983 | [3] 0.0489 | [4] 0.0445 | [9] 0.0633 | [10] 0.123 | [11] -0.0847 | [12] 0.107

CN(C)c1ccc(/C=C2\C(=O)Nc3ccccc32)cc1
active: [7] -1.84 | [8] -0.565 | [3] -0.163 | [9] -2.61 | [10] -0.918 | [11] -0.158
inactive: [5] 0.182 | [6] 0.00152 | [1] 0.171 | [2] 0.0583 | [4] 0.0499 | [12] 0.195

CC(C)N1C(=O)/C(=C/c2ccc(N(C)C)cc2)SC1=S
inactive: [1] 0.23 | [2] 0.276 | [3] 0.232 | [4] 0.349

O=C(O)CN(CC(=O)O)Cc1cc2c(cc1O)Oc1cc(O)c(CN(CC(=O)O)CC(=O)O)cc1C21OC(=O)c2ccccc21
inactive: [1] 0.133 | [2] 0.0463 | [3] 0.15 | [4] 0.0168

COc1ccc(NC(=O)/C(=C/c2cccnc2)NC(=O)c2cccs2)cc1
inactive: [1] 0.123 | [2] 0.163 | [3] 0.1 | [4] 0.101

Brc1ccc(CN2CCN(Cc3ccco3)CC2)cc1
inactive: [1] 0.0694 | [2] 0.0304 | [3] 0.0829 | [4] -0.00775

CC1=C(C(=O)OC2CCCC2)C(c2coc3ccc(Cl)cc3c2=O)C2=C(CCCC2=O)N1 (stereo not given)
inactive: [1] 0.123 | [2] 0.0763 | [3] 0.136 | [4] -0.0126
